Test results published in the supplement of paper PMC12494721.
Structures can show the parent of a compound that is named as a salt.

Legend:
Details in all cases: 20 µM; incubation time: 27 h, anaerobic, 37 °C;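 for the amine columns active = adjusted P below 0.05 in both replicates with a change the same way and a mean fold change under 0.8 or over 1.25; inactive = the rest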
[1] = test system: Clostridium sporogenes DSM 1664; assay: growth (OD595) fold change vs plate DMSO controls (fold change (ratio)); higher = more growth
Outline: (§1)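 Growth is calculated as fold change against the median of the DMSO control wells on each plate. Readings at 595 nm from anaerobic mGAM cultures (96-well, 27 h, 37 °C) were blank-subtracted, background-corrected with 20 µM compound solutions in water, and converted to OD by a calibration factor of 5. Fold changes above 1.5 were recorded as NA, and results are means of 2 biological replicates.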

Escherichia coli IAI1 [2] = assay: as above
Outline: as §1

[3] = test system: Klebsiella aerogenes DSM 30053; assay: as above
Outline: as §1

[4] = test system: Ruminococcus gnavus DSM 108212; assay: as above
Outline: as §1

[5] = test system: Klebsiella aerogenes DSM 30053; assay: fold change of Histamine concentration vs plate DMSO controls (fold change (ratio)); higher = more amine produced, active = hit call of the paper (significant change in both replicates, either direction)
Outline: (§2)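 In 80 µL wells, cultures of four gut bacterial strains in mGAM started at OD 0.1 before a 1:1 dilution and grew anaerobically at 37 °C for 27 h. Compounds were added to 20 µM final, except sweeteners at 50 µM final. After extraction of whole cultures with cold acetonitrile/methanol plus 0.1% formic acid and centrifugation, amines were measured by LC–triple-quadrupole MS in dynamic MRM mode against external calibration curves, with within-batch drift correction. Values give fold change over DMSO controls on the same plate, averaged across 2 biological replicates.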

[6] = test system: Clostridium sporogenes DSM 1664; assay: fold change of Tryptamine concentration vs plate DMSO controls (fold change (ratio)); higher = more amine produced, active = hit call of the paper (significant change in both replicates, either direction)
Outline: as §2

[7] = test system: Ruminococcus gnavus DSM 108212; assay: as above
Outline: as §2

Escherichia coli IAI1 [8] = assay: fold change of Putrescine concentration vs plate DMSO controls (fold change (ratio)); higher = more amine produced, active = hit call of the paper (significant change in both replicates, either direction)
Outline: as §2

[9] = test system: Klebsiella aerogenes DSM 30053; assay: as above
Outline: as §2

Escherichia coli IAI1 [10] = assay: fold change of Cadaverine concentration vs plate DMSO controls (fold change (ratio)); higher = more amine produced, active = hit call of the paper (significant change in both replicates, either direction)
Outline: as §2

[11] = test system: Klebsiella aerogenes DSM 30053; assay: as above
Outline: as §2

[12] = test system: Ruminococcus gnavus DSM 108212; assay: fold change of 2-Phenylethylamine concentration vs plate DMSO controls (fold change (ratio)); higher = more amine produced, active = hit call of the paper (significant change in both replicates, either direction)
Outline: as §2

| SMILES | growth [1] | growth (Escherichia coli IAI1 [2]) | growth [3] | growth [4] | fold change of Histamine concentration [5] | fold change of Tryptamine concentration [6] | fold change of Tryptamine concentration [7] | fold change of Putrescine concentration (Escherichia coli IAI1 [8]) | fold change of Putrescine concentration [9] | fold change of Cadaverine concentration (Escherichia coli IAI1 [10]) | fold change of Cadaverine concentration [11] | fold change of 2-Phenylethylamine concentration [12] |
| --- | --- | --- | --- | --- | --- | --- | --- | --- | --- | --- | --- | --- |
| CC[C@H](C)[C@H]1O[C@]2(C=C[C@@H]1C)C[C@@H]1C[C@@H](C/C=C(\C)[C@@H](O[C@H]3C[C@H](OC)[C@@H](O[C@H]4C[C@H](OC)[C@@H](O)[C@H](C)O4)[C@H](C)O3)[C@@H](C)/C=C/C=C3\CO[C@@H]4[C@H](O)C(C)=C[C@@H](C(=O)O1)[C@]34O)O2.CO[C@H]1C[C@H](O[C@H]2[C@H](C)O[C@@H](O[C@@H]3/C(C)=C/C[C@@H]4C[C@@H](C[C@]5(C=C[C@H](C)[C@@H](C(C)C)O5)O4)OC(=O)[C@@H]4C=C(C)[C@@H](O)[C@H]5OC/C(=C\C=C\[C@@H]3C)[C@]54O)C[C@@H]2OC)O[C@@H](C)[C@@H]1O | 1.09 | 1.01 | 1.05 | 1.05 | 0.985 (inactive) | 0.855 (inactive) | 0.906 (inactive) | 0.989 (inactive) | 0.99 (inactive) | 0.968 (inactive) | 0.996 (inactive) | 0.885 (inactive) |
| CC(C)N(CCC(C(N)=O)(c1ccccc1)c1ccccn1)C(C)C (centres undefined) [Disopyramide] | 1.08 | 1.04 | 1.01 | 0.817 | 0.927 (inactive) | 0.996 (inactive) | 1 (inactive) | 1.06 (inactive) | 0.996 (inactive) | 1.01 (inactive) | 1 (inactive) | 0.972 (inactive) |
| CN(C)[C@@H]1C(=O)C(C(N)=O)=C(O)[C@@]2(O)C(=O)C3=C(O)c4c(O)ccc(Cl)c4[C@@](C)(O)[C@H]3C[C@@H]12 [Chlortetracycline hydrochloride] | 0.00816 | 0.064 | 0.0706 | 0.431 | 0.0679 (active) | 0.0172 (active) | 0.302 (active) | 0.253 (active) | 0.47 (inactive) | 0.146 (active) | 0.483 (inactive) | 0.271 (active) |
| CCCC(Cn1cncn1)c1ccc(Cl)cc1Cl (centres undefined) | 0.931 | 0.973 | 1.02 | 0.977 | 1.02 (inactive) | 1.01 (inactive) | 0.984 (inactive) | 1.02 (inactive) | 1.02 (inactive) | 0.965 (inactive) | 0.997 (inactive) | 0.953 (inactive) |
| CCc1cnc(C2=NC(C)(C(C)C)C(=O)N2)c(C(=O)O)c1 (centres undefined) | 1 | 1.06 | 0.985 | 1.09 | 1 (inactive) | 0.954 (inactive) | 1.01 (inactive) | 1.03 (inactive) | 1.02 (inactive) | 0.991 (inactive) | 0.993 (inactive) | 0.984 (inactive) |
| C[N+]1(C)CCOC(O)(c2ccc(-c3ccc(C4(O)C[N+](C)(C)CCO4)cc3)cc2)C1 (centres undefined) [Hemicholinium bromide] | 1.04 | 0.992 | 1.2 | 1.27 | 0.912 (inactive) | 1.18 (inactive) | 1.06 (inactive) | 1.01 (inactive) | 0.995 (inactive) | 0.928 (inactive) | 1.02 (inactive) | 1.07 (inactive) |
| COCc1cnc(C2=NC(C)(C(C)C)C(=O)N2)c(C(=O)O)c1 (centres undefined) | 1.1 | 1.04 | 0.971 | 0.967 | 1.03 (inactive) | 1.11 (inactive) | 1.17 (inactive) | 0.961 (inactive) | 0.797 (inactive) | 0.852 (inactive) | 1.06 (inactive) | 1.43 (inactive) |
| O=C(O)C(F)(F)C(F)(F)C(F)(F)C(F)(F)C(F)(F)C(F)(F)C(F)(F)C(F)(F)C(F)(F)F [PFDeA (Perfluorodecanoic acid)] | 1.11 | 1.04 | 1.04 | 1.24 | 1.02 (inactive) | 0.916 (inactive) | 0.999 (inactive) | 1.02 (inactive) | 0.996 (inactive) | 1.01 (inactive) | 1 (inactive) | 0.962 (inactive) |
| CC(Oc1ccc(Oc2nc3ccc(Cl)cc3o2)cc1)C(=O)O (racemic) | 1.06 | 1.04 | 1.02 | 1.01 | 0.989 (inactive) | 1 (inactive) | 1 (inactive) | 1.03 (inactive) | 1.01 (inactive) | 0.937 (inactive) | 1.02 (inactive) | 1.01 (inactive) |
| CCCC1COC(Cn2cncn2)(c2ccc(Cl)cc2Cl)O1 (centres undefined) | 0.938 | 1.03 | 0.987 | 0.947 | 0.975 (inactive) | 1.04 (inactive) | 1.08 (inactive) | 0.977 (inactive) | 0.946 (inactive) | 0.939 (inactive) | 0.993 (inactive) | 1.17 (inactive) |
| CC(C)CC(N(C)C)C1(c2ccc(Cl)cc2)CCC1 (centres undefined) [Sibutramine hydrochloride] | 0.99 | 1 | 1.01 | 0.908 | 1.05 (inactive) | 0.976 (inactive) | 0.985 (inactive) | 1.01 (inactive) | 0.999 (inactive) | 0.984 (inactive) | 0.989 (inactive) | 1 (inactive) |
| CCCCC(C#N)(Cn1cncn1)c1ccc(Cl)cc1 (centres undefined) | 1.07 | 1.07 | 1.01 | 1.14 | 0.939 (inactive) | 1.2 (inactive) | 1.07 (inactive) | 0.908 (inactive) | 0.815 (inactive) | 0.907 (inactive) | 1.16 (inactive) | 1.14 (inactive) |
| CCC1(C)CC(=O)NC(=O)C1 [Bemegride] | 1.08 | 1.06 | 1.04 | 0.973 | 0.98 (inactive) | 1.04 (inactive) | 1.03 (inactive) | 0.985 (inactive) | 0.981 (inactive) | 0.986 (inactive) | 0.991 (inactive) | 1.03 (inactive) |
| CC(C)N1C(=O)c2ccccc2NS1(=O)=O | 1.02 | 1.03 | 0.992 | 1.17 | 0.978 (inactive) | 0.976 (inactive) | 0.99 (inactive) | 0.969 (inactive) | 0.979 (inactive) | 0.979 (inactive) | 0.987 (inactive) | 1.03 (inactive) |
| CCNCC(O)c1cccc(O)c1 (centres undefined) [Etilefrine hydrochloride] | 0.977 | 0.971 | 0.996 | 0.981 | 1.05 (inactive) | 1.03 (inactive) | 0.959 (inactive) | 0.997 (inactive) | 1.01 (inactive) | 0.991 (inactive) | 0.987 (inactive) | 0.949 (inactive) |
| CCOc1ccc(C(C)(C)COCc2cccc(Oc3ccccc3)c2)cc1 | 1.14 | 1.03 | 1.01 | 1.13 | 0.97 (inactive) | 1.03 (inactive) | 1.05 (inactive) | 1.01 (inactive) | 0.984 (inactive) | 0.969 (inactive) | 1.05 (inactive) | 1.05 (inactive) |
| O=C1c2ccccc2C(=O)N1SC(Cl)(Cl)Cl | 1.06 | 1 | 0.997 | 0.937 | 1 (inactive) | 0.983 (inactive) | 0.999 (inactive) | 1.05 (inactive) | 1 (inactive) | 0.969 (inactive) | 0.988 (inactive) | 0.999 (inactive) |
